Data as given in PubChem BioAssay (NCATS).
Inconclusive results are not listed. Activity calls are given as the source filed them. Calls come from the whole dose curve; as a rule, active = well fitted curve in the direction sought with a large enough effect; inconclusive = small, poorly fitted or top-dose-only effect, or another doubt; inactive = no such curve, though single readings can be large; an effect the other way counts as inactive or inconclusive.

Columns and labels:
CRL-7250 = normal cell line; test: Cytotoxic Profiling of Annotated Libraries Using Quantitative High-Throughput Screening (AID 1296008); details: Five cell lines viability, CellTiter-Glo ATP luminescence, 48-72 h; max response: hits give low values; note: nearly all actives have a fitted effect of over 60% in size; note: potency is the fitted concentration of half-maximal effect; for max response: % is set by controls: 0 for no effect and ±100 for the full control effect
How it was run: (§1)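 Compounds were pin-transferred onto cells and incubated 48 or 72 hr at 37 degree Celsius, 95% humidity. CellTiter-Glo was added, plates sat 10 min at room temperature, then ATP-coupled luminescence was imaged as the viability read-out.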

HaCat [1] = test: as above; details: Five cell lines viability, CellTiter-Glo ATP luminescence, 48-72 h; max response: hits give low values
How it was run: as §1

KB-3-1 = test: as above; details: Five cell lines viability, CellTiter-Glo ATP luminescence, 48-72 h; max response: hits give low values
How it was run: as §1

NIH3T3 = test: as above; details: Five cell lines viability, CellTiter-Glo ATP luminescence, 48-72 h; max response: hits give low values
How it was run: as §1

CASKI = test: Primary qHTS to identify gynecologic anti-cancer compounds using libraries of approved drugs and bioactive compounds (AID 1345084); details: Gynecologic cancer cell panel viability, ATPlite luminescence, 48 h; series mostly up to 57.5 µM; note: nearly all actives have a fitted effect of over 55% in size; note: potency is the fitted concentration of half-maximal effect
How it was run: (§2)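 In this quantitative HTS, cell killing is estimated from loss of ATP-dependent luciferase light. Cells see five compound concentrations over a 48 h exposure.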

JEG-3 = test: as above; details: Gynecologic cancer cell panel viability, ATPlite luminescence, 48 h; series mostly up to 57.5 µM
How it was run: as §2

CAOV3 = test: as above; details: Gynecologic cancer cell panel viability, ATPlite luminescence, 48 h; series mostly up to 57.5 µM
How it was run: as §2

HeLa = test: as above; details: Gynecologic cancer cell panel viability, ATPlite luminescence, 48 h; series mostly up to 57.5 µM
How it was run: as §2

Hek293T = test: as above; details: Gynecologic cancer cell panel viability, ATPlite luminescence, 48 h, control line for the selectivity index; series mostly up to 57.5 µM
How it was run: as §2

PA-1 = test: as above; details: Gynecologic cancer cell panel viability, ATPlite luminescence, 48 h; series mostly up to 57.5 µM
How it was run: as §2

HACAT [2] = test: qHTS assay to identify novel small-molecules to repurpose for Merkel cell carcinoma treatment (AID 1296009); details: MCC and control cell lines, CellTiter-Glo viability, 72 h; at 44.8 µM (top of the series) unless noted; note: nearly all actives have a fitted effect of over 60% in size
How it was run: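 Viability readout: ATP luminescence (CellTiter-Glo) after 72 hr drug exposure at 37 degree celsius. Dose-response format was 8 points for NPC and 11 points for MIPE; data normalized to in-plate controls.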

C33A = test: Primary qHTS to identify gynecologic anti-cancer compounds using libraries of approved drugs and bioactive compounds (AID 1345084); details: Gynecologic cancer cell panel viability, ATPlite luminescence, 48 h; series mostly up to 57.5 µM; note: nearly all actives have a fitted effect of over 55% in size; note: potency is the fitted concentration of half-maximal effect
How it was run: as §2

Es-2 = test: as above; details: Gynecologic cancer cell panel viability, ATPlite luminescence, 48 h; series mostly up to 57.5 µM
How it was run: as §2

OV90 = test: as above; details: Gynecologic cancer cell panel viability, ATPlite luminescence, 48 h; series mostly up to 57.5 µM
How it was run: as §2

SKOV3 = test: as above; details: Gynecologic cancer cell panel viability, ATPlite luminescence, 48 h; series mostly up to 57.5 µM
How it was run: as §2

COc1cc(CCc2cc(NC(=O)c3ccc(N4CC(C)NC(C)C4)cc3)n[nH]2)cc(OC)c1 (stereo unspecified)
inactive: max response (HaCat [1]) 4.79% | Potency (CASKI) | Potency (JEG-3)
active: Potency (CRL-7250) 9.2 µM | Potency (KB-3-1) 11.6 µM | Potency (NIH3T3) 14.6 µM

Cc1ccc(S(=O)(=O)NCc2ccc(C(=O)NCCN(Cc3ccccc3)C(C)C)cc2)cc1
inactive: max response (CRL-7250) -10.1% | max response (HaCat [1]) -19.3% | max response (KB-3-1) -24.2% | max response (NIH3T3) -5.87% | Potency (CAOV3) | Potency (CASKI) | Potency (HeLa) | Potency (Hek293T) | Potency (JEG-3) | Potency (PA-1)

Cc1ccccc1CN1CCn2c1nc1c(c2=O)CN(Cc2ccccc2)CC1
inactive: max response (CRL-7250) 1.02% | outcome (HaCat [1]) | max response (KB-3-1) -11.6% | outcome (HACAT [2]) | Potency (C33A) | Potency (CAOV3) | Potency (CASKI) | Potency (Es-2) | Potency (HeLa) | Potency (Hek293T) | Potency (JEG-3) | Potency (OV90) | Potency (PA-1) | Potency (SKOV3)

C/C=C(\C)C(=O)OC1C(C)C2(O)C(C=C(CO)CC3(O)C(=O)C(C)=CC32)C2C(C)(C)C12OC(=O)C(C)C (stereo unspecified)
inactive: max response (CRL-7250) -36% | max response (HaCat [1]) -1.92% | max response (KB-3-1) -0.0958% | max response (NIH3T3) 1.03% | Potency (CAOV3) | Potency (CASKI) | Potency (Es-2) | Potency (HeLa) | Potency (Hek293T) | Potency (OV90) | Potency (PA-1) | Potency (SKOV3)

C=C1C(=O)OC2CC(C)C(CCC(C)=O)=CCC12 (stereo unspecified)
inactive: max response (CRL-7250) -28.7% | outcome (HaCat [1]) | max response (KB-3-1) -13.7% | outcome (HACAT [2]) | Potency (C33A) | Potency (CAOV3) | Potency (CASKI) | Potency (Es-2) | Potency (HeLa) | Potency (Hek293T) | Potency (JEG-3) | Potency (OV90) | Potency (PA-1) | Potency (SKOV3)

O=C(NCC1(c2nc(-c3ccccc3)cs2)CCOCC1)c1cccc(-c2noc(C(F)(F)F)n2)c1
inactive: max response (CRL-7250) -0.2% | outcome (HaCat [1]) | max response (KB-3-1) -10.2% | outcome (HACAT [2]) | Potency (C33A) | Potency (CAOV3) | Potency (CASKI) | Potency (Es-2) | Potency (HeLa) | Potency (Hek293T) | Potency (JEG-3) | Potency (OV90) | Potency (PA-1) | Potency (SKOV3)

O=C(Nc1ccc(N2C(=O)[C@@H]3[C@H](C2=O)[C@@H]2C=C[C@H]3C2)c(Cl)c1)c1ccccn1
inactive: max response (CRL-7250) -25.2% | max response (HaCat [1]) -18.9% | max response (KB-3-1) -24.5% | max response (NIH3T3) -23.8% | Potency (HeLa)

CCn1nc(C2CCN(C(=O)CCO)CC2)nc1-c1cnc(N)c(-c2nnc(C(C)(C)C)o2)n1
active: Potency (HaCat [1]) 3.66 µM | Potency (NIH3T3) 8.2 µM | Potency (SKOV3) 1.78 µM
inactive: max response (CRL-7250) -9.09% | max response (KB-3-1) 9.1% | Potency (C33A) | Potency (Es-2) | Potency (HeLa) | Potency (Hek293T) | Potency (JEG-3) | Potency (OV90)

CCC[C@H](N[C@H]1CCc2cc(F)cc(F)c2C1)C(=O)Nc1cn(C(C)(C)CNCC(C)(C)C)cn1
inactive: max response (CRL-7250) 4.72% | max response (HaCat [1]) -2.54% | max response (KB-3-1) -17.7% | max response (NIH3T3) -10.9% | Potency (C33A) | Potency (CASKI) | Potency (Es-2) | Potency (HeLa) | Potency (Hek293T) | Potency (JEG-3) | Potency (OV90) | Potency (PA-1) | Potency (SKOV3)

COc1ccc2nccc(C(=O)CC[C@@H]3CCN(CC#Cc4cc(F)cc(F)c4F)C[C@@H]3C(=O)O)c2c1
inactive: max response (CRL-7250) -3.43% | outcome (HaCat [1]) | max response (KB-3-1) 5.2% | outcome (HACAT [2]) | Potency (C33A) | Potency (CAOV3) | Potency (CASKI) | Potency (Es-2) | Potency (HeLa) | Potency (Hek293T) | Potency (JEG-3) | Potency (OV90) | Potency (PA-1)

CCOc1cccc(NC(=O)c2ccc(N3CCCC3)c(C(F)(F)F)c2)c1
inactive: max response (CRL-7250) -10.4% | outcome (HaCat [1]) | max response (KB-3-1) -0.259% | outcome (HACAT [2]) | Potency (C33A) | Potency (CAOV3) | Potency (CASKI) | Potency (Es-2) | Potency (HeLa) | Potency (Hek293T) | Potency (JEG-3) | Potency (OV90) | Potency (PA-1)

COC(=O)c1ccc(N2CCN(C)CC2)c(NC(=O)c2cccc(OC)c2)c1
inactive: max response (CRL-7250) -14.2% | max response (HaCat [1]) -1.79% | max response (KB-3-1) -6.24% | max response (NIH3T3) 3.28% | Potency (C33A) | Potency (CASKI) | Potency (Es-2) | Potency (HeLa) | Potency (Hek293T) | Potency (JEG-3) | Potency (OV90) | Potency (PA-1) | Potency (SKOV3)

O=C(c1ccc(Cl)cc1)N1CCN(c2ccnc3cc(Cl)ccc23)CC1
inactive: max response (CRL-7250) 3.03% | max response (HaCat [1]) -18.2% | max response (KB-3-1) -24.7% | max response (NIH3T3) -1.68% | Potency (CAOV3) | Potency (CASKI) | Potency (Es-2) | Potency (HeLa) | Potency (Hek293T) | Potency (JEG-3) | Potency (OV90) | Potency (PA-1) | Potency (SKOV3)
